The term inhibition denotes the change of the read-out against control, counted positive when it falls.

This passage reports inhibition results from PubChem BioAssay AID920 (The Scripps Research Institute Molecular Screening Center, 2007).

SMILES strings stand for the structures. Out of some 200,000 compounds screened, about 700 (0.35%) were called active.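 The calls were made as follows: active = inhibition above a set limit, the mean inhibition across all tested compounds plus 3 SD (cut at about 34% in these data); inactive = the rest.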 The full list was thinned out, with actives kept by preference.

A short description of this assay: blockers of IFN-gamma driven STAT1 reporter – cell-based, HTS, luciferase reporter, primary screen (AID 920).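 Also: 0% = IFN-gamma with DMSO and 100% = IFN-gamma with 300 µM nifuroxazide.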 The settings on record: NIH 3T3 STAT1-luciferase reporter, luminescence, at 5.5 µM, hits give high values. Background: In a reporter assay the amount or activity of a reporter protein is the signal.
As to `O=C1CC(c2c(F)cccc2Cl)C(n2cncn2)C(O)=C1C1NCCc2ccccc21` (configuration not stated), the inhibition is -3.15% (inactive).

Consider `O=C(/C=C/c1ccccc1[N+](=O)[O-])NCC1CCCO1` (configuration not stated), for which the inhibition is -5.46% (inactive).

As to `Cc1cccc(-n2c(SCC(=O)Nc3cccc(S(=O)(=O)NC4=NCCCCC4)c3)nc3ccccc3c2=O)c1C`, the inhibition is -1.66% (inactive).

Consider `CN(C)CCNC(CC(=O)Nc1ccc(Cl)c(Cl)c1)C(=O)O` (configuration not stated), for which the inhibition was 0.9% (inactive).

As to `CN1c2ccccc2-c2nc3ccccc3n2C1c1ccco1` (configuration not stated), the inhibition was -3.93% (inactive).

With `CCCC(=O)Nc1ccccc1N1CCN(C(=O)c2ccccc2)CC1`, the inhibition was 34.8% (active).

Regarding `O=C(CSCc1ccccc1)N1CCc2ccccc21`, the inhibition is -41.3% (inactive).

Take `Cc1ccc(N/C(N)=N/c2nc(C(F)(F)F)cc(C(F)(F)F)n2)cc1`: the inhibition was -12.9% (inactive).

In the case of `CC[C@H]1CN2CCc3cc(OC)c(OC)cc3[C@@H]2C[C@@H]1C[C@H]1NCCc2cc(OC)c(OC)cc21`, the inhibition is 71.5% (active).

Regarding `Nc1ccc(Oc2ccc(Cl)cc2)cc1`, the inhibition is -14.9% (inactive).

In the case of `O=C(NCCCO)/C(=C\C=C\c1ccccc1)NC(=O)c1ccccc1Cl`, the inhibition was 3.7% (inactive).

On to `COc1cc(SC)ccc1C(=O)Nc1nc(C)cs1`, for which the inhibition is 93.3% (active).

As to `CCc1cc2c(NC3CCCC3)ncnc2s1`, the inhibition was 22.1% (inactive).

As for `COc1ccc(-c2cn3ccsc3n2)cc1`, the inhibition is -38.6% (inactive).

With `Oc1ccc(-c2nncn2-c2ccccc2)cc1`, the inhibition was -0.73% (inactive).

`Clc1cccc(-c2nc(NCC3CCCO3)c3ccccc3n2)c1` (configuration not stated): the inhibition was -0.29% (inactive).

Turning to `Cn1cc([N+](=O)[O-])c(C(=O)Nc2cnn(Cc3ccc(F)cc3)c2)n1`, the inhibition is 20.5% (inactive).

For `S=C(NCCc1ccccc1)N1CCn2cccc2C1c1ccncc1` (configuration not stated), the inhibition is 21.8% (inactive).

As to `COc1ccc(C2CC(c3cccs3)=NN2c2ccc(F)cc2)cc1OC` (configuration not stated), the inhibition was -5.19% (inactive).

In the case of `COc1cc(C)c(Cl)cc1S(=O)(=O)n1ccnc1`, the inhibition is 7.39% (inactive).

For the molecule `S=C(Nc1ccc2c(c1)OCO2)N1CCCC1`, the inhibition was -9.5% (inactive).

In the case of `Cc1ncoc1C(=O)NCCC(c1ccccc1)c1ccccc1`, the inhibition is -1.04% (inactive).

For the molecule `Cc1cccc(C(=O)Nc2ccc3c(c2)C(=O)N(CC(C)C)C3=O)c1`, the inhibition is -24.8% (inactive).

On to `C(=N\Nc1ccc2ccccc2n1)/c1ccc2c(c1)OCO2`, for which the inhibition was 68.7% (active).

Regarding `COc1ccc(C(=O)Nc2ccccc2C(=O)N/N=C/c2ccccc2OC)cc1`, the inhibition is 58.5% (active).

In the case of `Cc1cccc(NC(=O)c2ccc3ccccc3n2)n1`, the inhibition is -31.6% (inactive).

As to `CCOc1cc(/C=C(/C#N)c2ccc(Cl)cc2)cc(Cl)c1OCC(=O)O`, the inhibition was 47.4% (active).

For the molecule `CCCOc1cc(C)c(S(=O)(=O)n2nnc3ccccc32)cc1C`, the inhibition is -0.4% (inactive).

Take `CC(=O)N1N=C(c2ccccc2)OC1c1cccnc1` (configuration not stated): the inhibition was -12.4% (inactive).

As for `CCc1cc2c(SCC(=O)Nc3ncc(Cl)c(C)c3Cl)ncnc2s1`, the inhibition was -4.22% (inactive).

Take `O=C(O)CSc1nnc(-c2ccc3c(c2)OCO3)n1-c1ccccc1`: the inhibition is -5.92% (inactive).

As to `COc1ccc(-c2noc(-c3cccc(OC)c3OC)n2)cc1OC`, the inhibition is -49.2% (inactive).

Regarding `CCc1cc(CNC(=O)CC2C(=O)NCCN2CC2CCCCC2)on1` (configuration not stated), the inhibition was 6.89% (inactive).

On to `C/C(=N/NC(=O)C1COc2ccccc2O1)c1ccco1` (configuration not stated), for which the inhibition was -4.92% (inactive).

Take `CCNC(=S)NNC(=O)c1ccc2ncccc2c1`: the inhibition was -9.62% (inactive).

Consider `O=C(Nc1ccc2c(c1)OCCO2)c1cnccn1`, for which the inhibition is -23.3% (inactive).

Regarding `CCOC(=O)C1CCN(c2ncnc3c2oc2ccc(Br)cc23)CC1`, the inhibition was -3.28% (inactive).

On to `O=C(c1ccc(S(=O)(=O)c2ccccc2)cc1)N1CCCCCC1`, for which the inhibition is 14.2% (inactive).

In the case of `Cc1cc(Cl)ccc1OCCCC(=O)NCc1ccncc1`, the inhibition was -1.56% (inactive).

Take `COc1ccc(NC(=S)NCCN2CCC(C)CC2)cc1`: the inhibition was 4.93% (inactive).

Regarding `NC(=O)Nc1ccccc1C(=O)NCCc1ccccc1`, the inhibition was -28.8% (inactive).

On to `COc1ccc(C2CC(c3cccs3)=NN2c2nc(C)c(C(C)=O)s2)cc1OC` (configuration not stated), for which the inhibition was 34.5% (active).

In the case of `CCN(C(=O)c1ccc(Br)cc1)c1ccccc1`, the inhibition was 12.3% (inactive).

As for `Cc1ccc(C)c(-n2nnnc2SCC(=O)c2c(N)n(C)c(=O)n(C)c2=O)c1`, the inhibition is -0.37% (inactive).

On to `Cc1cc(C)nc(Nc2ncn[nH]2)n1`, for which the inhibition was -2.94% (inactive).

`CCCOC1CCCN(Cc2cn(C)nc2-c2ccccc2F)C1` (configuration not stated): the inhibition is -4.18% (inactive).

For the molecule `COc1ccc(-c2nc(-c3ccccc3)no2)c(OC)c1`, the inhibition was 60.8% (active).

Turning to `Nc1ccc(OCC(O)C[n+]2ccc(CCS(=O)(=O)[O-])cc2)cc1` (configuration not stated), the inhibition is 0.06% (inactive).

On to `CCNC(=O)COc1cc(C)c(Br)c(C)c1`, for which the inhibition is -0.94% (inactive).

For the molecule `COc1ccc(C2c3c(C)nn(-c4ccccc4)c3NC(=O)N2c2ccccc2)cc1` (configuration not stated), the inhibition is -3.45% (inactive).

Take `Cc1noc(C)c1CCC(=O)O`: the inhibition was 3.78% (inactive).

Turning to `Cc1cc([N+](=O)[O-])nn1Cc1ccc(F)cc1`, the inhibition is 6.91% (inactive).

Take `Cn1cccc1/C=C1\SC(=S)N(NC(=O)c2ccc(Cl)cc2)C1=O`: the inhibition was -4.58% (inactive).

On to `Cn1cc([N+](=O)[O-])c(C(=O)Nc2ccc3c(c2)OCCO3)n1`, for which the inhibition is 48.8% (active).

For `COc1ccc(C2=NN(C(=O)CCC(=O)O)C(c3cccs3)C2)cc1OC` (configuration not stated), the inhibition was 3.75% (inactive).

As to `CCOC(=O)C1C(c2ccc(Cl)cc2)NC(=S)NC1(O)C(F)(F)F` (configuration not stated), the inhibition is 10.5% (inactive).

As to `Cn1c(-c2ccco2)nc2cc3ccccc3cc21`, the inhibition was 36.6% (active).

Consider `O=C(CC1SC(=Nc2ccccc2F)N(CCN2CCOCC2)C1=O)Nc1ccc(F)cc1F` (configuration not stated), for which the inhibition is 2.14% (inactive).

Consider `Cc1ccc(C(C[N+](=O)[O-])c2c(C)cc3ccccn23)cc1` (configuration not stated), for which the inhibition was 10.7% (inactive).

Take `CC1CC(C)(C)NC(=S)N1CCC(=O)N1CCN(Cc2ccccc2)CC1` (configuration not stated): the inhibition is -1.54% (inactive).

Regarding `CN(Cc1cccnc1)C(=O)c1cc(COc2ccc3ncccc3c2)on1`, the inhibition is 34.3% (active).

On to `CC(=O)c1ccc(N2CCN(CC(=O)Nc3ccccc3N3CCOCC3)CC2)cc1`, for which the inhibition is 15% (inactive).
